From publication PMC4552634, “A New Set of Chemical Starting Points with Plasmodium falciparum Transmission-Blocking Potential for Antimalarial Drug Discovery” (PLoS ONE, 2015)
The whole screen tested about 13,000 compounds, of which about 3,200 (25%) showed an effect of 50% or more. This is one part of the list.

tested on: P. falciparum stage V gametocytes; parameters: BacTiter-Glo ATP luminescence viability of purified stage V gametocytes in 384-well plates, per cent inhibition versus DMSO; conditions: 48 h, 5 µM; inhibitor

SMILES | % Inhibition [%]
COc1ccc(NC(=O)[C@H](Cc2ccccc2)Nc2cc(C)nc(Nc3ccccc3)n2)cc1 [TCMDC-134733] | -3.042
CN1CCN(Cc2ccc(-c3cccc(-c4nc5ccccc5[nH]4)c3)cc2)CC1 [TCMDC-132542] | 58.54
O=C(/C=C/c1ccc(Cl)c(Cl)c1)NC1CCC(CN2CCC(c3nc4ccccc4s3)CC2)CC1 (stereo not drawn) [TCMDC-140215] | 29.32
CN(CC(=O)Nc1ccc(F)cc1)C(=O)c1ccc(-c2ccc(F)cc2)o1 [TCMDC-125342] | 61.72
Cc1cccc2[nH]c(-c3ccc(-c4ccc(CN5CCN(CCN6CCOCC6)CC5)cc4)s3)nc12 [TCMDC-133930] | 30.2
Cc1nc2nc(N)nc(N)c2c(C)c1Cc1cccc(F)c1 [TCMDC-137652] | -9.941
COc1cccc(C(=O)NC(c2ccccc2OC)c2cc(Cl)c3cccnc3c2O)c1 (stereo not drawn) [TCMDC-125612] | 79.98
Cc1nc(C)c(CC(=O)Nc2cccc(-c3cccc(-c4nc5c(C)cccc5[nH]4)c3)c2)s1 [TCMDC-136997] | 6.613
CCCCCC(=O)N1CCOC(CCN2CCc3c(c4ccccc4n3C)C2)(c2ccc(Cl)c(Cl)c2)C1 (stereo not drawn) [TCMDC-135564] | -20.19
CCN(C)C(=O)n1ncc2c3c(N)nc(N)nc3ccc21 [TCMDC-137828] | 19.76
CCc1c(C)nc(-n2nc(C)cc2NC(=O)c2cccc3ccccc23)[nH]c1=O [TCMDC-124936] | 19.12
O=C(NC1CCC(CN2CCC(c3c[nH]c4ccccc34)CC2)CC1)c1cc(-c2ccc(F)cc2F)ccc1O (stereo not drawn) [TCMDC-139894] | -31.8
CC(C)(C)c1ccc(NC(=O)c2cccc(CN3CCCN(Cc4cccc(Cl)c4)CC3)c2)cc1 [TCMDC-135982] | -61.3
Cc1cccc(NC(=O)Nc2ccc(I)c(OCCN(C)C)c2)c1C [TCMDC-139124] | -5.088
S=C(NN=Cc1ccccn1)Nc1ccc2c(c1)OCCO2 [TCMDC-132009] | 95.93
O=[N+]([O-])c1ccc(C(O)P(=O)(c2ccccc2)c2ccccc2)cc1 (stereo not drawn) [TCMDC-125871] | -5.463
COc1cc2nccc(Nc3ccc(NC(=O)c4ccc(C)cc4)c(O)c3)c2cc1OC.Cl [TCMDC-138197] | 20.08
Cl.c1ccc2c(Nc3ccc(Cc4ccc(Nc5c6ccccc6nc6ccccc56)cc4)cc3)c3ccccc3nc2c1 [TCMDC-137354] | 113.6
